Source: article PMC7862700, “An all-to-all approach to the identification of sequence-specific readers for epigenetic DNA modifications on cytosine”

What was measured:
Test in all cases: DAPPL (digital affinity profiling via proximity ligation, sequencing); 10 mM Tris-HCl pH 7.5, 50 mM NaCl, 1 mM DTT, 4% glycerol, room temperature, 30 min; GST-TFs on glutathione beads, 16-mer random dsDNA library, 0.1% formaldehyde crosslink after washing; high values mean tight binding
FEV = molecular target: T1, FEV (Homo sapiens, UniProt Q99581 1-238); conditions: protein: recombinant; tags: N-terminal GST; dsDNA, one strand shown
T1 sequence: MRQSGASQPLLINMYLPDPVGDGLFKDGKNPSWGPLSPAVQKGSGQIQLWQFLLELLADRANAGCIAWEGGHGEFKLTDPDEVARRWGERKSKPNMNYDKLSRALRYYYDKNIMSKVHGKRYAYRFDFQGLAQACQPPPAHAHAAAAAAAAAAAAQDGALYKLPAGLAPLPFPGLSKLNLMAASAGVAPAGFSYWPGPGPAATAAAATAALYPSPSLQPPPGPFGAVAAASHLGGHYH
How it was run: (§1)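 Binding signal is each hexamer's read frequency for a factor divided by its frequency in the tag-only sample. The factors were GST-fused human transcription factors from yeast, captured on glutathione beads, DNA-barcoded and pooled with that sample. Pools were incubated with 200 nmole of a random double-stranded 16-mer DNA library in Tris/NaCl/DTT/glycerol buffer at room temperature for 30 min, then washed, crosslinked with 0.1% formaldehyde, proximity-ligated with BsaI/T4 ligase (1 h, 37 °C), PCR-amplified and sequenced on an Illumina NextSeq500.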

ETV5 = ETV5 (Homo sapiens, UniProt P41161 1-510); conditions: protein: recombinant; tags: N-terminal GST; dsDNA, one strand shown
Sequence of ETV5 (P41161 whole entry): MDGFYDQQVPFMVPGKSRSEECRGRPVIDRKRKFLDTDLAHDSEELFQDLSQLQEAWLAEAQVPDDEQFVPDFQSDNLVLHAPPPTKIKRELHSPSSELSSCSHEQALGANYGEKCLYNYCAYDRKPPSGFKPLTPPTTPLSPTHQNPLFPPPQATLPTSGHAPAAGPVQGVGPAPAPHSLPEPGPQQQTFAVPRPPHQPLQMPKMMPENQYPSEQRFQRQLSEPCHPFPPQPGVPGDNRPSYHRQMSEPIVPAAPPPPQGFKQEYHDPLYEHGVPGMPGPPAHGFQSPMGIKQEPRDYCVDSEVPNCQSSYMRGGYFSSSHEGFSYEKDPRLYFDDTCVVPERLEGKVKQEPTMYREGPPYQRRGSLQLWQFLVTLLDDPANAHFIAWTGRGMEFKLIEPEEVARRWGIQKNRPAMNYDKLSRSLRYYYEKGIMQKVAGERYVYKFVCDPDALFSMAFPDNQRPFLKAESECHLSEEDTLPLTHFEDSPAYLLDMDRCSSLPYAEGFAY
How it was run: as §1

HSF1 = HSF1 (Homo sapiens, UniProt Q00613 1-529); conditions: protein: recombinant; tags: N-terminal GST; chain copies: 3; dsDNA, one strand shown
Sequence of HSF1 (Q00613 whole entry): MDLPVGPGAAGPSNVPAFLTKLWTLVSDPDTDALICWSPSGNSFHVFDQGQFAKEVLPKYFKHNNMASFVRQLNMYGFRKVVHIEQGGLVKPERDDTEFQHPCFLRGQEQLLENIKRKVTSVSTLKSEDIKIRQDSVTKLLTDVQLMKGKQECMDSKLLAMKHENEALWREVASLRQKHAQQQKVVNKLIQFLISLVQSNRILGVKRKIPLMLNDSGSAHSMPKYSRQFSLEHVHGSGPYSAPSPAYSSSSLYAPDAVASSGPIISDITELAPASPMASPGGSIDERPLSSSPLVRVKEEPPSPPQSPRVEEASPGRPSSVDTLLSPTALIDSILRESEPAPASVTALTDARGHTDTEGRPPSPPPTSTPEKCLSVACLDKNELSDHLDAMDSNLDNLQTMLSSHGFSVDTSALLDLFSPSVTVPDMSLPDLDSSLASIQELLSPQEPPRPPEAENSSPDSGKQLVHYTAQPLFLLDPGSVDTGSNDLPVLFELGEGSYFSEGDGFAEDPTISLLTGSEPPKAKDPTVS
How it was run: as §1

ELF4 = ELF4 (Homo sapiens, UniProt Q99607 1-663); conditions: protein: recombinant; tags: N-terminal GST; dsDNA, one strand shown
Sequence of ELF4 (Q99607 whole entry): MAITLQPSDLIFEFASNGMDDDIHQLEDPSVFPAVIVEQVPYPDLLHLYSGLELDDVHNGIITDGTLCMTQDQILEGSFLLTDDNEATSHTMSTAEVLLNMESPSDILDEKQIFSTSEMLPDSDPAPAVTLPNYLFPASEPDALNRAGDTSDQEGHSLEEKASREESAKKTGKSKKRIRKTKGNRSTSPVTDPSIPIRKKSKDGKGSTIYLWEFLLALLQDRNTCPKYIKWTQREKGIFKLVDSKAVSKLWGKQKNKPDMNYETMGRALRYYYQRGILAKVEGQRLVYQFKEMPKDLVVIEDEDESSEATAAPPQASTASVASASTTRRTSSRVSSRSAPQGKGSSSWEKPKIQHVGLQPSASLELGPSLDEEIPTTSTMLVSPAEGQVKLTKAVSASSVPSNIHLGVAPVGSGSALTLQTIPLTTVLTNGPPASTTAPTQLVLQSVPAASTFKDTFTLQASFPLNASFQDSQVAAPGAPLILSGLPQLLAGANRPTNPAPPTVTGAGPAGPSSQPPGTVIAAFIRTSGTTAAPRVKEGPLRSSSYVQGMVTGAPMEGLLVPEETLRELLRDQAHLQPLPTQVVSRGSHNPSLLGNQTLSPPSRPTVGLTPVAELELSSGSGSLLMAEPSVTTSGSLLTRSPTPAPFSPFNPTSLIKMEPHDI
How it was run: as §1

ELK4 = molecular target: T2, ELK4 (Homo sapiens, UniProt P28324-2 1-405); conditions: protein: recombinant; tags: N-terminal GST; dsDNA, one strand shown
T2 sequence: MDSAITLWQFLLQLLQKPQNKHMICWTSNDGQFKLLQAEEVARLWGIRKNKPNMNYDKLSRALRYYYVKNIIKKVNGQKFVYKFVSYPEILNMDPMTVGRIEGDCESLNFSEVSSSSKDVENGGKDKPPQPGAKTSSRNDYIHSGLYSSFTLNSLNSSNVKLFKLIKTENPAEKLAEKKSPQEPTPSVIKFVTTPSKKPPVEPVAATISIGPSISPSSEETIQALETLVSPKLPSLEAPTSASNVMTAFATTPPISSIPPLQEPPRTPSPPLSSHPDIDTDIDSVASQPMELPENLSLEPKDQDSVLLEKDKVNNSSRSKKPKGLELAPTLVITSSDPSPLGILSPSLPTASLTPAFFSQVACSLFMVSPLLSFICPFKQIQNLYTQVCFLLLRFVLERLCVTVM
How it was run: as §1

ETV2 = molecular target: T3, ETV2 (Homo sapiens, UniProt O00321 1-342); conditions: protein: recombinant; tags: N-terminal GST; dsDNA, one strand shown
T3 sequence: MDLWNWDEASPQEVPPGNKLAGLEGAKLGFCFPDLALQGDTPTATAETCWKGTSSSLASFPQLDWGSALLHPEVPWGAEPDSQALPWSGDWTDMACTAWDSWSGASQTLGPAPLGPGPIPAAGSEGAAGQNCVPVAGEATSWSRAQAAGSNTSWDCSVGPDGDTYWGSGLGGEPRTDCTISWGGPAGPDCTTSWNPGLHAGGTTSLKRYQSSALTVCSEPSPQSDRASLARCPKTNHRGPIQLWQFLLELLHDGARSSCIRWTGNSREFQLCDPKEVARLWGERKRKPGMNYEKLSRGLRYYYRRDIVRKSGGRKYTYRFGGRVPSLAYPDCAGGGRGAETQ
How it was run: as §1

ELF3 = molecular target: T4, ELF3 (Homo sapiens, UniProt P78545 1-371); conditions: protein: recombinant; tags: N-terminal GST; dsDNA, one strand shown
T4 sequence: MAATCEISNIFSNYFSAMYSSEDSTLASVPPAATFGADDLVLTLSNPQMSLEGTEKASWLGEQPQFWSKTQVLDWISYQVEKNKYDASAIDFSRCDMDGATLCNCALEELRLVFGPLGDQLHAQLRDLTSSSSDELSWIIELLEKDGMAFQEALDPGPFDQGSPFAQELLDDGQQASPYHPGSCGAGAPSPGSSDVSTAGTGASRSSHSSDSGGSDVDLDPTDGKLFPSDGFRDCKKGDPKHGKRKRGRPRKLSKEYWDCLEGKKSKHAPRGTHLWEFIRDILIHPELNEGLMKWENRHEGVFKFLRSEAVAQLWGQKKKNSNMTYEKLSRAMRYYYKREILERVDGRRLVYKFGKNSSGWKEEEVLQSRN
How it was run: as §1

CRX = CRX (Homo sapiens, UniProt O43186 1-299); conditions: protein: recombinant; tags: N-terminal GST; dsDNA, one strand shown
Sequence of CRX (O43186 whole entry): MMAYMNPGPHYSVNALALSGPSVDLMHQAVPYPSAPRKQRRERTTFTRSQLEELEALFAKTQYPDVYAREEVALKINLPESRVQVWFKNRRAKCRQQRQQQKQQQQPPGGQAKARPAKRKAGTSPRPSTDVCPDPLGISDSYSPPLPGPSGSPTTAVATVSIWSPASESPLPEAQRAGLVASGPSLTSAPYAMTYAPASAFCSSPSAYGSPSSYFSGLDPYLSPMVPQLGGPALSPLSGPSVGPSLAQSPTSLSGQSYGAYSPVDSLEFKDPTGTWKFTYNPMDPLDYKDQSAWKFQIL
How it was run: as §1

ETV1 = ETV1 (Homo sapiens, UniProt P50549 1-477); conditions: protein: recombinant; tags: N-terminal GST; dsDNA, one strand shown
Sequence of ETV1 (P50549 whole entry): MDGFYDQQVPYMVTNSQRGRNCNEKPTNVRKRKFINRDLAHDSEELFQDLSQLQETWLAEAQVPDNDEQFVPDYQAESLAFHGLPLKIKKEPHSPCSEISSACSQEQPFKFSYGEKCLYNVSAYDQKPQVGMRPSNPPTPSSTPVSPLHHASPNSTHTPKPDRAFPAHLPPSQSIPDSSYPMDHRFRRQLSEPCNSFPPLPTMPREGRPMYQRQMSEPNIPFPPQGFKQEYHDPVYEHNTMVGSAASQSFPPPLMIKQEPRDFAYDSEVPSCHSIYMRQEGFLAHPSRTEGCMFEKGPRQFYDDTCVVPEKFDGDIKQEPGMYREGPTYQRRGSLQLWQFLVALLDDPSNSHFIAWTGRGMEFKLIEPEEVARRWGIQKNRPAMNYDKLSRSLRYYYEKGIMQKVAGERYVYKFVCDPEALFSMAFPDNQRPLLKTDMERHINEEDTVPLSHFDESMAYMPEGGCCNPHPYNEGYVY
How it was run: as §1

ERF = molecular target: T5, ERF (Homo sapiens, UniProt P50548 1-548); conditions: protein: recombinant; tags: N-terminal GST; dsDNA, one strand shown
T5 sequence: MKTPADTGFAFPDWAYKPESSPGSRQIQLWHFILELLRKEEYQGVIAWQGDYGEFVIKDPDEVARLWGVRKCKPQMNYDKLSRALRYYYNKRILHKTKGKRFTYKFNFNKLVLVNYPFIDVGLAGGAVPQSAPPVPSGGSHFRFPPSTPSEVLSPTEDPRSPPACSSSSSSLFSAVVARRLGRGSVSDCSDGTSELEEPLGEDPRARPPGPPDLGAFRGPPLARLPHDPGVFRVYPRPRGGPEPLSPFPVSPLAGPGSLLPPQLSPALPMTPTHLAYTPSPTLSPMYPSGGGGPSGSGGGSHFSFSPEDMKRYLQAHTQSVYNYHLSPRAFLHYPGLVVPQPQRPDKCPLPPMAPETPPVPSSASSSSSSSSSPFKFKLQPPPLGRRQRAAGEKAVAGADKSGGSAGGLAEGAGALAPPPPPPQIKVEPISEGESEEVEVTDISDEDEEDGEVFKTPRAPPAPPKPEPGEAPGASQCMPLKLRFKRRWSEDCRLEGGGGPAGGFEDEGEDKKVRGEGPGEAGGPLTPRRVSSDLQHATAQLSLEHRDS
How it was run: as §1

ETV3L = molecular target: T6, ETV3L (Homo sapiens, UniProt Q6ZN32 1-361); conditions: protein: recombinant; tags: N-terminal GST; dsDNA, one strand shown
T6 sequence: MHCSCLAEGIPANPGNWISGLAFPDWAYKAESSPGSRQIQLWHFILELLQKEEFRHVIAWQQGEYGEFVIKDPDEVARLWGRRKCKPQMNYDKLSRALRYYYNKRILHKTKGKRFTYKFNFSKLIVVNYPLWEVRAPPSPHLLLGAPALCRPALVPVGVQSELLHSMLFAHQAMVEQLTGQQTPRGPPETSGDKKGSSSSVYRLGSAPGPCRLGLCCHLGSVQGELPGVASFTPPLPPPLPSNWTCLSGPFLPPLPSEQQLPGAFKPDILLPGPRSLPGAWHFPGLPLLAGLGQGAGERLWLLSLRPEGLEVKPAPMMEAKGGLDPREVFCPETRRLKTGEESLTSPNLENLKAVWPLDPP
How it was run: as §1

ETS2 = molecular target: T7, ETS2 (Homo sapiens, UniProt P15036 1-469); conditions: protein: recombinant; tags: N-terminal GST; dsDNA, one strand shown
T7 sequence: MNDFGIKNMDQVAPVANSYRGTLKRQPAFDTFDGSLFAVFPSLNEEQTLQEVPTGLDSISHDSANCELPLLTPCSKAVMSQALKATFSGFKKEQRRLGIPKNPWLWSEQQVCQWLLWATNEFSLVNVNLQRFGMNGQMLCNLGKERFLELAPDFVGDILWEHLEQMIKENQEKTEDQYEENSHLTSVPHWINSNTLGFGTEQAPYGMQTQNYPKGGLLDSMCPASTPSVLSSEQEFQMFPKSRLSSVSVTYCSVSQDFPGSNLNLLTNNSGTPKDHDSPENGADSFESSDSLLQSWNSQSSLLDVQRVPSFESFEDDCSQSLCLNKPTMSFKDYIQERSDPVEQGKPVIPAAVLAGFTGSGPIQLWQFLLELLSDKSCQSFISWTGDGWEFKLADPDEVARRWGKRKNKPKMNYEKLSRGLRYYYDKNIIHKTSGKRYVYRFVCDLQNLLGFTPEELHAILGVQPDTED
How it was run: as §1

SPDEF = molecular target: T8, SPDEF (Homo sapiens, UniProt O95238 1-335); conditions: protein: recombinant; tags: N-terminal GST; dsDNA, one strand shown
T8 sequence: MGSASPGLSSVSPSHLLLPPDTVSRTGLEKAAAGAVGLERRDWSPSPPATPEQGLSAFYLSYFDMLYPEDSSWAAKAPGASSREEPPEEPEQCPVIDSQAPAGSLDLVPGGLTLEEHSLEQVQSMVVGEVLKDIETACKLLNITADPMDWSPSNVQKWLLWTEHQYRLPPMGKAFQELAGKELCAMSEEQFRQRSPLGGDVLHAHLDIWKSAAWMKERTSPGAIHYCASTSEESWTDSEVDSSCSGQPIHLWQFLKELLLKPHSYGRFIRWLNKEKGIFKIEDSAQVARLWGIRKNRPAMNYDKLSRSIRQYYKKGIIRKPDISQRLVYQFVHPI
How it was run: as §1

ETV7 = molecular target: T9, ETV7 (Homo sapiens, UniProt Q9Y603 1-341); conditions: protein: recombinant; tags: N-terminal GST; dsDNA, one strand shown
T9 sequence: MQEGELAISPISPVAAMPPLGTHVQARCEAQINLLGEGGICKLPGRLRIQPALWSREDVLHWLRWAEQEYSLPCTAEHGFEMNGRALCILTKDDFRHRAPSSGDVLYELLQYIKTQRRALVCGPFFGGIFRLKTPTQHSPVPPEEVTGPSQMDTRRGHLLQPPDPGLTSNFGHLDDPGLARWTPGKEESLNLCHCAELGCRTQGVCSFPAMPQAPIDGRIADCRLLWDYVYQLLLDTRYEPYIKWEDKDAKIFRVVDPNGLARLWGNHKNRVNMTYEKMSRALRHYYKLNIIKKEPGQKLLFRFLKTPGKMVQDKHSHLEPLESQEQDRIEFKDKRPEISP
How it was run: as §1

ELF5 = molecular target: T10, ELF5 (Homo sapiens, UniProt Q9UKW6-2 1-255); conditions: protein: recombinant; tags: N-terminal GST; dsDNA, one strand shown
T10 sequence: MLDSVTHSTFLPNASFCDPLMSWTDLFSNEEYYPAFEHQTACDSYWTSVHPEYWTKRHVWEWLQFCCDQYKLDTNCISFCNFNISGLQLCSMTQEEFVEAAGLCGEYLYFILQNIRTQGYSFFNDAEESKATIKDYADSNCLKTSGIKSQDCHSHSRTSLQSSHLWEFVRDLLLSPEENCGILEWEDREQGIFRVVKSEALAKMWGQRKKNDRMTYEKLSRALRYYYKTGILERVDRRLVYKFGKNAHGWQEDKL
How it was run: as §1

ETV3 = molecular target: T11, ETV3 (Homo sapiens, UniProt P41162-2 1-143); conditions: protein: recombinant; tags: N-terminal GST; dsDNA, one strand shown
T11 sequence: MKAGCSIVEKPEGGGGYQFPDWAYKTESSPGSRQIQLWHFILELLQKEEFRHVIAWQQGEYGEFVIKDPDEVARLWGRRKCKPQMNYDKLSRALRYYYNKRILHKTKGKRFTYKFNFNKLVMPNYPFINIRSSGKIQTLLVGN
How it was run: as §1

ETV6 = ETV6 (Homo sapiens, UniProt P41212 1-452); conditions: protein: recombinant; tags: N-terminal GST; dsDNA, one strand shown
Sequence of ETV6 (P41212 whole entry): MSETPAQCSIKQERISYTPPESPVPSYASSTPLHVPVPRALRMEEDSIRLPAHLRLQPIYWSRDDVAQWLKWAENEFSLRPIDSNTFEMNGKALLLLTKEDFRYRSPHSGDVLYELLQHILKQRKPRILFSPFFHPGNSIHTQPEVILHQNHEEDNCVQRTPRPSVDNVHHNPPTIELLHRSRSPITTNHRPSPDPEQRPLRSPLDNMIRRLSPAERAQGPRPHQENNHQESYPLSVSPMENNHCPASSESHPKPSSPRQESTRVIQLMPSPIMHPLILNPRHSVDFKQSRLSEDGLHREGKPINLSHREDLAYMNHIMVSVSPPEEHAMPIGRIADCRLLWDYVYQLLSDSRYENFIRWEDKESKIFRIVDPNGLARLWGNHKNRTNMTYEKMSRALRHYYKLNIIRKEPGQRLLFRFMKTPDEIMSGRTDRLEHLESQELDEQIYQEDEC
How it was run: as §1

**Q.** Which binding signal (FEV) does the source give for TAGTGT here?
**A.** 1.02 fold enrichment (6-mer frequency, TF over GST control)

**Q.** And the binding signal (ETV5)?
**A.** 1.12 fold enrichment (6-mer frequency, TF over GST control)

**Q.** What about the binding signal (HSF1) of the same sequence?
**A.** 1.15 fold enrichment (6-mer frequency, TF over GST control)

**Q.** And the binding signal (ELF4)?
**A.** 1.11 fold enrichment (6-mer frequency, TF over GST control)

**Q.** And the binding signal (ELK4)?
**A.** 1.4 fold enrichment (6-mer frequency, TF over GST control)

**Q.** What about the binding signal (ETV2) of the same sequence?
**A.** 1.06 fold enrichment (6-mer frequency, TF over GST control)

**Q.** What about the binding signal (ELF3) of the same sequence?
**A.** 1.21 fold enrichment (6-mer frequency, TF over GST control)

**Q.** What about the binding signal (CRX) of the same sequence?
**A.** 1.29 fold enrichment (6-mer frequency, TF over GST control)

**Q.** And the binding signal (ETV1)?
**A.** 1.21 fold enrichment (6-mer frequency, TF over GST control)

**Q.** And the binding signal (ERF)?
**A.** 1.02 fold enrichment (6-mer frequency, TF over GST control)

**Q.** And the binding signal (ETV3L)?
**A.** 1.04 fold enrichment (6-mer frequency, TF over GST control)

**Q.** What about the binding signal (ETS2) of the same sequence?
**A.** 1.11 fold enrichment (6-mer frequency, TF over GST control)

**Q.** What about the binding signal (SPDEF) of the same sequence?
**A.** 1.18 fold enrichment (6-mer frequency, TF over GST control)

**Q.** And the binding signal (ETV7)?
**A.** 1.2 fold enrichment (6-mer frequency, TF over GST control)

**Q.** What about the binding signal (ELF5) of the same sequence?
**A.** 1.14 fold enrichment (6-mer frequency, TF over GST control)

**Q.** And the binding signal (ETV3)?
**A.** 1.13 fold enrichment (6-mer frequency, TF over GST control)

**Q.** What about the binding signal (ETV6) of the same sequence?
**A.** 1.02 fold enrichment (6-mer frequency, TF over GST control)
